Results published in PubChem BioAssay AID652053 (Broad Institute, 2013).
In all, about 1,300 compounds went through this assay and about 930 (72%) were called active.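 The calls were made as follows: active = fitted curve reaches 40% activation signal increase at or below the top valid tested concentration in every replicate test; inconclusive = replicate tests disagree in their calls; inactive = all replicate tests inactive, including effects opposite the expected signal rise.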 So high a share suggests a set chosen from earlier hits. Only a sample is shown. Results with a measured potency or affinity are listed apart.

assay: miR-122 inhibitors in Huh7 reporter cells, dose response, cell-based, Huh7 psiCHECK-miR122, Renilla luciferase, cherry-pick (AID 652053); details: 48 h; series mostly up to 35 µM

outcome, inactive:
Cc1ccc2cc(-c3noc(C(C)(C)C)n3)c(=O)[nH]c2c1
CC(=O)c1cccc(NC(=O)NCc2cccs2)c1
O=c1c[n+]([O-])c2ccccc2n1OCc1c(F)cccc1F
COc1ccc(S(=O)(=O)N2N=C(C)Oc3ccccc3C2=O)cc1
COc1ccc(-c2nc(SCc3ccccc3)n(S(C)(=O)=O)n2)cc1
COc1ccc(OCCCC(=O)NCCc2ccccc2)cc1
COc1ccc(NC(=O)CCN2C(=O)c3ccccc3C2=O)cc1
CC(=O)Nc1nonc1-n1nnc(C(=O)NCc2ccccc2)c1C
O=C(CN(Cc1cccs1)S(=O)(=O)c1ccc(S(=O)(=O)NC2CCCCC2)cc1)Nc1ccccc1
C=CCN=C1NN=C(c2ccc3c(c2)OCCO3)CS1
CC(=O)N1N=C(c2ccccc2)CC1c1cccs1 (centres undefined)
CCC(=O)N1[C@H](CN(C)C(C)=O)[C@@H](c2ccc(C3=CCCC3)cc2)[C@@H]1CO
C[C@@H]1CN([C@H](C)CO)C(=O)c2cc(NC(=O)Nc3cccc4ccccc34)ccc2O[C@@H]1CN(C)C(=O)Nc1ccccc1
CCNc1nc(N)nc(Oc2ccc(OCCOc3ccccc3)nn2)n1
CCOc1ccccc1NS(=O)(=O)N(C)C
C[C@H]1CN([C@@H](C)CO)C(=O)c2cccc(NC(=O)Nc3ccccc3)c2O[C@H]1CN(C)Cc1ccc(C(=O)Nc2ccccc2N)cc1
C[C@@H]1CN([C@@H](C)CO)C(=O)c2cccc(NC(=O)Nc3ccccc3)c2O[C@H]1CN(C)Cc1ccc(C(=O)Nc2ccccc2N)cc1
C[C@@H]1CN([C@H](C)CO)C(=O)c2cccc(NC(=O)Nc3ccccc3)c2O[C@H]1CN(C)Cc1ccc(C(=O)Nc2ccccc2N)cc1
C[C@H](CO)N1C[C@H](C)[C@@H](CN(C)C(=O)NC2CCCCC2)Oc2ccc(NC(=O)Nc3cccc4ccccc34)cc2CC1=O
CC/C(=N\NC(=O)c1ccc2c(c1)OCO2)C12CC3CC(CC(C3)C1)C2
COc1ccc(C(=O)Oc2ccc(C(=S)N3CCOCC3)cc2)cc1
O=C(C(c1ccccc1)c1ccccc1)N1CCOCC1
COc1ccc(C(=O)Nc2nc3c(s2)CCCC3)cc1S(=O)(=O)N1CCCc2ccccc21
CCCC#Cc1cnc2c(c1)C(=O)N([C@H](C)CO)C[C@H](C)[C@H](CN(C)C(=O)c1ccccc1)O2
C[C@H]1CN([C@@H](C)CO)C(=O)c2cc(C#CC(C)(C)O)cnc2O[C@H]1CN(C)Cc1cncnc1
COCC(=O)N(C)C[C@@H]1Oc2ncc(C#Cc3cccnc3)cc2C(=O)N([C@H](C)CO)C[C@H]1C
C[C@@H]1CN([C@H](C)CO)C(=O)Cc2cc(NC(=O)Nc3cccc4ccccc34)ccc2O[C@@H]1CN(C)C(=O)NC1CCCCC1
O=C(NNC(=S)NC1CCCCC1)c1ccc2c(c1)OCO2
Cc1ccc(Cl)cc1NC(=S)N(CCCN1CCOCC1)Cc1ccccn1
COCCn1c(C)cc(C(=O)COC(=O)c2cc3c(s2)CCC3)c1C
O=C(c1ccccc1)c1ccc(-c2ccc(O)cc2)cc1
O=C(OCc1ccccc1Cl)c1ccccc1C(=O)c1ccccc1
CC(=O)Nc1ccc(S(=O)(=O)NCCc2ccc(S(N)(=O)=O)cc2)cc1
COCC(=O)NC[C@H]1[C@H](c2ccccc2)[C@@H](CO)N1C(=O)c1ccccc1
C[C@H]1CN([C@@H](C)CO)C(=O)Cc2cc(NC(=O)Nc3cccc4ccccc34)ccc2O[C@@H]1CN(C)C(=O)NC1CCCCC1
CCC1(c2ccc(F)cc2)NC(=O)N(CC(=O)Nc2ccc(-c3nc4ccc(C)cc4s3)cc2)C1=O (centres undefined)
COC(=O)c1sccc1NC(=S)Nc1ccc(F)cc1
COc1ccc(CCNC(=O)COC(=O)Cn2cnc3ccccc3c2=O)cc1
Cc1ccc(Nc2nc(C(=O)NCc3ccco3)cs2)cc1
O=c1c2c(nc3nc(SCc4ccccc4)[nH]n13)CCC2
Cc1ccc(CSc2nnc(-c3cccnc3)o2)cc1
CN(C[C@H]1N[C@@H](CO)[C@H]1c1ccc(-c2cccc(F)c2)cc1)S(C)(=O)=O
C[C@@H]1CN([C@H](C)CO)C(=O)c2cccc(NS(=O)(=O)c3ccccc3)c2O[C@H]1CN(C)Cc1ccc(C(=O)Nc2ccccc2N)cc1
C[C@H]1CN([C@@H](C)CO)C(=O)c2cccc(NS(=O)(=O)c3ccccc3)c2O[C@H]1CN(C)Cc1ccc(C(=O)Nc2ccccc2N)cc1
CCCCC(O)(CCCC)C(=O)NN(C(=O)OC)c1ccccc1
COc1ccc(C(=O)N[C@H](C(=O)Nc2nc3ccccc3[nH]2)C(C)C)cc1
CC(=O)N1[C@H](CNC(=O)C2CC2)[C@H](c2ccc(-c3ccccc3)cc2)[C@@H]1CO
O=C(N/N=C/c1cccc(F)c1)c1csc2c1CCCC2
CC(C)NC(=O)N1[C@H](CO)[C@@H]2c3ccccc3N(C(=O)c3ccccc3F)C[C@@H]21
CC(C)NC(=O)N1CC[C@@H]2[C@@H](CO)N(C)c3ccc(-c4cccc(F)c4)cc3[C@@H]21
O=C(NC[C@H]1N[C@H](CO)[C@H]1c1ccccc1)c1ccccc1F
CN1c2ccc(-c3cccc(F)c3)cc2[C@H]2[C@H](CCN2C(=O)C2CC2)[C@H]1CO
C[C@@H]1CN([C@H](C)CO)C(=O)c2cccc(NC(=O)C3CCOCC3)c2O[C@H]1CN(C)Cc1ccc2c(c1)OCO2
C[C@@H]1CN([C@H](C)CO)C(=O)c2cccc(NC(=O)C3CCOCC3)c2O[C@@H]1CN(C)Cc1ccc2c(c1)OCO2
C[C@@H]1CN([C@@H](C)CO)C(=O)c2cccc(NC(=O)C3CCOCC3)c2O[C@@H]1CN(C)Cc1ccc2c(c1)OCO2
C[C@@H]1CN([C@@H](C)CO)C(=O)c2cccc(NC(=O)C3CCOCC3)c2O[C@H]1CN(C)Cc1ccc2c(c1)OCO2
Cc1ccccc1N(C(=O)CCCC(=O)Nc1ccccn1)C(C(=O)NC1CCCC1)c1ccc(O)cc1 (centres undefined)
Cc1c(C(=O)Nc2ccccn2)oc2ccccc12
O=C(NCCCN1CCN(Cc2ccccc2)CC1)c1nnc(Cc2c(F)cccc2Cl)o1
COC(=O)c1c(NC(C)=O)sc(Cc2ccccc2)c1C
O=C(Nc1ccccn1)c1cccc(S(=O)(=O)N2CCOCC2)c1
CCC(=O)N1[C@H](CNC(=O)COC)[C@@H](c2ccc(-c3ccccc3)cc2)[C@@H]1CO
Cc1ccc(S(=O)(=O)NCCC(=O)Oc2ccc3ccc(=O)oc3c2)cc1
Cc1ccc2[nH]c(CNC(=O)C3CCCCC3)cc2c1
C[C@@H]1CN([C@@H](C)CO)C(=O)Cc2cc(NC(=O)Nc3cccc4ccccc34)ccc2O[C@H]1CN(C)C(=O)NC1CCCCC1
Cc1ccc(OCC(=O)Nc2cccc3c2CCCC3)cc1C
COc1ccc(/C=N/NC(=O)COc2ccccc2-c2ccccc2)cc1
CCOc1ccc(N2C(=O)Nc3ccccc3C2(O)C(=O)NCc2ccc3c(c2)OCO3)cc1 (centres undefined)
Cc1cc(Cl)c(S(=O)(=O)N2CCCCCC2)cc1OCC(=O)NC1CCCCC1
c1ccc(CSc2nnc(-c3cccnc3)o2)cc1
C=CC(C)n1c(Br)nc2c1c(=O)[nH]c(=O)n2C (centres undefined)
CS(=O)(=O)N(CC(=O)Nc1cccc(F)c1)c1cccc([N+](=O)[O-])c1
Cc1c(-c2ccccc2)cn2c1-c1ccc(C)n1CC2
O=C(CN1CCOCC1)Nc1cc(Cl)ccc1Cl
CCn1c(CCNC(=O)c2ccc(OC)cc2)nnc1SCC(=O)Nc1ccccc1F
COc1cc(OC)c(-c2nc3cnccc3n2C)cc1OC
CCOC(=O)c1[nH]c2c(c1C)C(=O)CC(c1ccco1)C2 (centres undefined)
COC(=O)c1[nH]c2c(c1C)C(=O)CC(c1ccccc1)C2 (centres undefined)
CCC(=O)N1[C@H](CO)[C@H](c2ccccc2)[C@@H]1CN(CC)C(=O)c1cccc(F)c1
Cc1ccc(NCc2nnc(SCC(=O)Nc3ccccc3)n2CC2CCCO2)c(C)c1 (centres undefined)
CC1CCN(C(=S)c2ccc(O)cc2)CC1
CC1CCN(S(=O)(=O)c2ccc(NC(=O)Cc3cccs3)cc2)CC1
COCC(=O)Nc1ccc2c(c1)[C@@H]1C[C@H](CC(=O)NCc3ccccc3)O[C@H](CO)[C@@H]1O2
O=C(C[C@@H]1C[C@H]2c3cc(NS(=O)(=O)c4ccc(F)cc4)ccc3O[C@H]2[C@H](CO)O1)NCc1ccc(Oc2ccccc2)cc1
COc1ccc(NC(=O)Nc2ccc3c(c2)CC(=O)N([C@@H](C)CO)C[C@@H](C)[C@@H](CN(C)C(=O)NC(C)C)O3)cc1
COc1ccc(NC(=O)Nc2ccc3c(c2)CC(=O)N([C@@H](C)CO)C[C@@H](C)[C@H](CN(C)C(=O)NC(C)C)O3)cc1
C[C@@H]1CN([C@@H](C)CO)C(=O)c2cc(N(C)C)ccc2O[C@@H]1CN(C)C(=O)Nc1ccc(F)cc1
CC(=O)c1cccc(OCC(=O)Nc2ccccc2N2CCOCC2)c1
COCCCn1c(=O)/c(=C\c2ccccc2OC(F)F)s/c1=C(/C#N)C(N)=O
Cc1cc(C)c(C)c(S(=O)(=O)Nc2ccc(OCC(=O)O)cc2)c1C
Cc1cc(O)c(C(C)C)cc1N=Nc1ccccc1C(=O)O
Cc1ccc(C)c(S(=O)(=O)Nc2ccc(O)c3ccccc23)c1
Cc1ccc(C(=O)Oc2ccc(C(=S)N3CCOCC3)cc2)cc1
CC(=O)c1cccc(NC(=O)C(C)N2CCc3ccccc3C2)c1 (centres undefined)
C=CCn1cc(C(=O)N2CCc3ccccc3C2)c(=O)c2cc(S(=O)(=O)N(CC)CC)ccc21
Cc1ccc(CN2C(=O)C(C)(C)Oc3ccc(C(=O)N4CCCCC4)cc32)cc1
CCc1ccc(NC(=O)CN2CCc3ccccc3C2)cc1
CCc1cccc(NC(=O)Cc2cn(C)c3ccccc23)c1
Cc1noc(C)c1NC(=O)Nc1ccc2c(c1)CC(=O)N([C@@H](C)CO)C[C@H](C)[C@@H](CN(C)Cc1ccc(Cl)c(Cl)c1)O2
